Assay results published in ChEMBL document CHEMBL5724796, “Tm Shift (DSF) assay results for EUbOPEN Chemogenomics Library” (2024).

Columns and labels:
Conditions in all cases: Compound concentration 20.0 uM
[1] = molecular target: Tyrosine-protein kinase ABL1 (Homo sapiens) (UniProt P00519)
[2] = molecular target: Bromodomain-containing protein 4 (Homo sapiens) (UniProt O60885)
[3] = molecular target: Cyclin-dependent kinase 2 (Homo sapiens) (UniProt P24941)
[4] = molecular target: Casein kinase I isoform delta (Homo sapiens) (UniProt P48730)
[5] = molecular target: Glycogen synthase kinase-3 beta (Homo sapiens) (UniProt P49841)
[6] = molecular target: Mitogen-activated protein kinase 1 (Homo sapiens) (UniProt P28482)
[7] = molecular target: T1, Aurora kinase A (Homo sapiens) (UniProt O14965)
T1 sequence (whole entry): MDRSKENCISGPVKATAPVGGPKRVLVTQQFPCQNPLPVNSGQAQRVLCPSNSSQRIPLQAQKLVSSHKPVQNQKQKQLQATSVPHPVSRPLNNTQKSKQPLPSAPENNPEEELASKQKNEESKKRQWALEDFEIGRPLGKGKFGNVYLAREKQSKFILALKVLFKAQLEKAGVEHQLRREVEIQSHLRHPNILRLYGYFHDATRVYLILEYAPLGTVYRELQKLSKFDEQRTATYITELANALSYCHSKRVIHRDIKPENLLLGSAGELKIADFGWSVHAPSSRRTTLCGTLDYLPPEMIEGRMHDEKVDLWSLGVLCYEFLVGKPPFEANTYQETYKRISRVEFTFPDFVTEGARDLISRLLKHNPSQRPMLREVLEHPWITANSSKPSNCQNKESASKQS

[8] = molecular target: T2, Transcription intermediary factor 1-alpha (Homo sapiens) (UniProt O15164)
T2 sequence (whole entry): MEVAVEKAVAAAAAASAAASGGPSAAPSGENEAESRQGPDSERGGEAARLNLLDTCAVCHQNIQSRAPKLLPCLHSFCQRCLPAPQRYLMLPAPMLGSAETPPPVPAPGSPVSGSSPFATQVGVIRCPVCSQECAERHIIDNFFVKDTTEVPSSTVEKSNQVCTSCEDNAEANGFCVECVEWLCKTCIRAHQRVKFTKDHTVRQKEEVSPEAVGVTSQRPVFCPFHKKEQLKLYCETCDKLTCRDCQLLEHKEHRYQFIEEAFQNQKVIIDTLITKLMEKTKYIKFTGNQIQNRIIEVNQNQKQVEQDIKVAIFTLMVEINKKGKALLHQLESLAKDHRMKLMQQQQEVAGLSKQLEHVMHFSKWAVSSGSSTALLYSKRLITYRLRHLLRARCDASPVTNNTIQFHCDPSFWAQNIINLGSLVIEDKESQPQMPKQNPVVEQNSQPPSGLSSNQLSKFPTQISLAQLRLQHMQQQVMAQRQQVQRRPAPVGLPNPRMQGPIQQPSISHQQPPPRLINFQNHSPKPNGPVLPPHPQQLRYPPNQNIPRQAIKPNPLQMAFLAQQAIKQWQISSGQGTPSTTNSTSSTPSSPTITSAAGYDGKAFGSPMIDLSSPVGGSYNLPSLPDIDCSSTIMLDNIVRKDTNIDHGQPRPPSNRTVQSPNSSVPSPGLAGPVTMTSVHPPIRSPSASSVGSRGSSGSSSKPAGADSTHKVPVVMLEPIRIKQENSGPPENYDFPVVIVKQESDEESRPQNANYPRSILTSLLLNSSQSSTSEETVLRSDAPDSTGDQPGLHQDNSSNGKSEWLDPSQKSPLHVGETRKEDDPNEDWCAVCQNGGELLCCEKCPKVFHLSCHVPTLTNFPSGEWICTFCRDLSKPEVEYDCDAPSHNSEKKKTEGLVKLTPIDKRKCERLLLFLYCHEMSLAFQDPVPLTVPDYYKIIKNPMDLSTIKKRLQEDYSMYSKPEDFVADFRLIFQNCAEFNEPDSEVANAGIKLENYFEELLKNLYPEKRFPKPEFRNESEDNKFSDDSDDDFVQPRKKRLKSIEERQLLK

Glycogen synthase kinase-3 beta (Homo sapiens), sequence (P49841 whole entry, looked up): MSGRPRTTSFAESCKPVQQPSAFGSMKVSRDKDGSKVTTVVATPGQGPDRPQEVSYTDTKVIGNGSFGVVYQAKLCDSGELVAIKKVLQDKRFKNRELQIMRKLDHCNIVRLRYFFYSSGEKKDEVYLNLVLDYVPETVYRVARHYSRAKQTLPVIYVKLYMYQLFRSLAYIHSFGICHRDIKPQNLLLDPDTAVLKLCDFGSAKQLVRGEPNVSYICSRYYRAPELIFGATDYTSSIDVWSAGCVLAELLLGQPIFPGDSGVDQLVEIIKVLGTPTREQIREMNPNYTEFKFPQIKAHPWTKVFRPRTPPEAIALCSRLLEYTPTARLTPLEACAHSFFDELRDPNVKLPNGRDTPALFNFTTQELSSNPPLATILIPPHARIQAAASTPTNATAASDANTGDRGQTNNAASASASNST
Casein kinase I isoform delta (Homo sapiens), sequence (P48730 whole entry, looked up, canonical isoform): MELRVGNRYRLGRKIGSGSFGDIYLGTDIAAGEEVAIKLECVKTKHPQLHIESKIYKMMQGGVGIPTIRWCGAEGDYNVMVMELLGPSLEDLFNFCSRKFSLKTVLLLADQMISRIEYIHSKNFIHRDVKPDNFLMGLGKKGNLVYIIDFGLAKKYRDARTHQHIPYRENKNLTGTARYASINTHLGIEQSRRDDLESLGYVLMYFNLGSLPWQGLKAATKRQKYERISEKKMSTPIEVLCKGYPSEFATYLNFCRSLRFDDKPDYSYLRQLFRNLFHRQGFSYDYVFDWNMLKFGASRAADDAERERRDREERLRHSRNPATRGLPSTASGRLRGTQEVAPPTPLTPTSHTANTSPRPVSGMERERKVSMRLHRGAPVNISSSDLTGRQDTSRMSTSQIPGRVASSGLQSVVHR
Tyrosine-protein kinase ABL1 (Homo sapiens), sequence (P00519 whole entry): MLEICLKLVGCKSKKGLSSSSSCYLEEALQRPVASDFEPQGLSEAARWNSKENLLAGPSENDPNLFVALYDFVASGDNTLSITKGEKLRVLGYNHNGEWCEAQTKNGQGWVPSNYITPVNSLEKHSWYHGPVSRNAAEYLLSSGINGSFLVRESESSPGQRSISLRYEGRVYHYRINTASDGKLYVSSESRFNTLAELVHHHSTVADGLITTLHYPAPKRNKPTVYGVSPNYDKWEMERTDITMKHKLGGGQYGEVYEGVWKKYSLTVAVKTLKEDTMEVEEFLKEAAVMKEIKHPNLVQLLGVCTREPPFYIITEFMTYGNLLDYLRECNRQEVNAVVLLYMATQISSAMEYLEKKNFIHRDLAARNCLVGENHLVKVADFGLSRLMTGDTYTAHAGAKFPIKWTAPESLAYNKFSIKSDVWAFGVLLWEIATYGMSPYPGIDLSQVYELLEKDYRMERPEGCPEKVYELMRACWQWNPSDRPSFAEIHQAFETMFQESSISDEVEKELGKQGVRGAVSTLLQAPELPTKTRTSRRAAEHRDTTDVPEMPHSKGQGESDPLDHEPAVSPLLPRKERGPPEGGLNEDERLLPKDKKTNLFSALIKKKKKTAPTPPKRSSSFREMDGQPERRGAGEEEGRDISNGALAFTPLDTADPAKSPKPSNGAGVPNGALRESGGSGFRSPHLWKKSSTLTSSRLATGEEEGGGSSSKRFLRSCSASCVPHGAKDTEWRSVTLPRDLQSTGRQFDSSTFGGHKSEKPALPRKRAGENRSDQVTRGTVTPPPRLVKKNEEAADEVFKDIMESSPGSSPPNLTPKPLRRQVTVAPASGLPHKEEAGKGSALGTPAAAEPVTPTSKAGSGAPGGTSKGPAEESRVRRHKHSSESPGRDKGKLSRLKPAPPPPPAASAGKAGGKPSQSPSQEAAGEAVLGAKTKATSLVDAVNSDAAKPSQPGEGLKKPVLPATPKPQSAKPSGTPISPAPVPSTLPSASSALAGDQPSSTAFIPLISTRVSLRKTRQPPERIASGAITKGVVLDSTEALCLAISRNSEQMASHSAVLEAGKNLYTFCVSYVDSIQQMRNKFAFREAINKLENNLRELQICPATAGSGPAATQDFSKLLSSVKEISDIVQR
Mitogen-activated protein kinase 1 (Homo sapiens), sequence (P28482 whole entry): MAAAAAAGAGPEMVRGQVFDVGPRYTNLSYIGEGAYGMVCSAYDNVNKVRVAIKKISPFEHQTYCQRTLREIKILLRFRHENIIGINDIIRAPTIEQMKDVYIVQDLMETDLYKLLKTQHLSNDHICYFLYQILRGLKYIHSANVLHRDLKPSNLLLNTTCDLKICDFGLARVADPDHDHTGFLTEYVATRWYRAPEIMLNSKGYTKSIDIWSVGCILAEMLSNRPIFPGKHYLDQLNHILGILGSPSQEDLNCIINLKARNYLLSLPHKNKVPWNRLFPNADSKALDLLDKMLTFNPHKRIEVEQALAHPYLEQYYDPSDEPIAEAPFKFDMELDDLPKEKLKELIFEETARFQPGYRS

Row | Compound | ΔTm [1] [°C] | ΔTm [2] [°C] | ΔTm [3] [°C] | ΔTm [4] [°C] | ΔTm [5] [°C] | ΔTm [6] [°C] | ΔTm [7] [°C] | ΔTm [8] [°C]
1 | c1cncc(-c2cnn[nH]2)c1 | 0.48 | -1.91 | -0.01 | -0.01 | -0.3 | 0.24 | -1.49 | -0.2
2 | COC(=O)[C@@H]1CC2=CC(=O)CC[C@]2(C)[C@@]23O[C@@H]2C[C@@]2(C)[C@@H](CC[C@@]24CCC(=O)O4)[C@H]13 | 0.55 | -1.74 | -0.21 | 0.47 | -0.8 | 0.21 | -0.81 | -0.62
3 | CC(C)[C@@H]1C(=O)N(S(C)(=O)=O)[C@@H]2CCN(C(=O)/C=C/CN3CCCCC3)[C@H]21 | 0.18 | -2.34 | 0.22 | 0.11 | -1.7 | 0.03 | -0.54 | -1.12
4 | O=S(=O)(O)c1ccc2cc(/N=N/c3cc(S(=O)(=O)O)c4cccnc4c3O)ccc2c1 | 0.53 | -2.44 | 2.89 | 0.85 | 1.3 | -3.54 | -2.45 | -1.13
5 | COc1ccc2c(c1)OC(C)(C)C(c1ccccc1)C2c1ccc(OCCN2CCCC2)cc1 (stereo unspecified) | -0.02 | -3.83 | -2.04 | -0.1 | 0 | -2.68 | 0.51 | -3.44
6 | O=C(N1CCCCC1c1ccccc1)n1cc(-c2ccc(-c3cccc(CO)c3)cc2)nn1 (stereo unspecified) | -2.74 | -2.31 | -2.39 | -10.5 | -1.86 | -9.96 | -5.38 | 2.17
7 | N[C@](CCCCB(O)O)(CCN1CCCCC1)C(=O)O | 0.12 | 2.02 | 1.3 | -0.19 | -0.19 | 0.26 | -1.26 | 0.59
8 | Cc1nc(N)c2nnn(C[C@H]3CN(Cc4nccs4)CCO3)c2n1 | 0.44 | -3.68 | -0.07 | -0.32 | -0.34 | 0.04 | -1.7 | 1.36
9 | O=c1[nH]c(N2CCC3(CC2)CN(CCO)c2cc(F)cc(F)c23)nc2c1CCCC2 | 0.43 | -3.2 | 0.1 | -0.13 | -1.32 | 0.22 | -0.79 | -1.21
10 | CCCSc1nc2c(c(=O)n1-c1ccccc1)SCC2 | -0.05 | 1.58 | -0.05 | -0.11 | -0.82 | 1.06 | 0.01 | 0.72
11 | CC(=O)N1CCC(c2ccc(C(=O)NC(=N)N)cc2C(F)(F)F)CC1 | 0.12 | 0.39 | 0.7 | -0.02 | -0.96 | 0.47 | -0.69 | 1.39
12 | CCCOc1ccc(CCc2nc3cc(-c4c(C)noc4C)ccc3n2CCN2CCOCC2)cc1 | 0.14 | 0.27 | -1.68 | 0.28 | 1.16 | 0.33 | -1.97 | -1.29
13 | Cc1cc(OCCCNCC(C)(C)C(N)=O)ccc1Cc1c(O[C@@H]2O[C@H](CO)[C@@H](O)[C@H](O)[C@H]2O)n[nH]c1C(C)C | 0.7 | -2.92 | 0.08 | -0.08 | -0.66 | 0.38 | -2.36 | 0.9
14 | COc1cc2c(cc1-c1c(C)noc1C)[nH]c1nc(C)nc(-c3ccnc4ccccc34)c12 | 0.56 | 11.5 | -0.3 | -0.15 | 0.97 | 0.15 | -2.62 | -0.1
15 | O=C(c1cccc(-c2ccc(-c3cn(C(=O)N4CCCCC4c4ccccc4)nn3)cc2)c1)N1CCCCC1 (stereo unspecified) | 1.85 | 11.3 | 0.3 | 0.93 | -2.22 | 1.43 | 4.6 | -0.32
16 | Cc1cccc(Nc2ccncc2S(=O)(=O)NC(=O)NC(C)C)c1 | 0.72 | -2.84 | -0.02 | -0.02 | -0.74 | 0.43 | -2.33 | 0.72
17 | Cc1ccsc1C(=CCCN1CCC[C@@H](C(=O)O)C1)c1sccc1C | 0.26 | 0.65 | 0.86 | -0.21 | -0.18 | 0.16 | -1.21 | 0.76
18 | Cc1cc(C)c(-c2[nH]nc(C)c2C)cc1C(=O)N1CC(c2ccc(C#N)cc2)C1 | 1.06 | -3.66 | -0.16 | -0.21 | -0.42 | 0.26 | -2.18 | -0.05
19 | Cc1cc(C(=O)CN2CCC(O)CC2)c(C)n1-c1ccc(C#N)cc1 | 0.11 | -2.81 | -0.05 | -0.34 | -0.73 | 0.01 | -2.48 | -1.8
20 | NC(=O)c1ccc(Oc2ccc(C(N)=O)cc2)cc1 | 0.24 | -0.98 | -0.07 | 0.22 | 0.02 | 0.14 | -1.15 | -0.86
21 | CNC[C@@H](O)COc1ccc(Cl)c(-c2nc(-c3c(C)noc3C)c(C)c(N3CC4(CCN(C(=O)OC)CC4)C3)n2)c1 | 0.37 | -2.53 | 0.32 | 0.05 | -0.26 | -2.08 | 0.12 | 0.65
22 | COc1ccc(-c2ccc(-c3cn(C(=O)N4CCCCC4c4ccccc4)nn3)cc2)cc1 (stereo unspecified) | 0.38 | -2.64 | 0.04 | -0.53 | -1.61 | -0.45 | -1.09 | -0.5
